In PubChem BioAssay (EPA / NIEHS) one finds outcome and AC50 data, which are given here for 40 compounds.

Molecules are shown by their SMILES. Inconclusive results are not listed. Active and inactive are the calls of the source. The calls were made as follows: active = hit-call score of the fitted dose curve at least 0.9, where 1 is the maximum; inconclusive = response in the unintended direction; inactive = score below 0.9.

The assay can be described thus: Tanguay_ZF_120hpf_BRAI_legacy: (Legacy) Oregon State University Tanguay Lab 120 Hour Post-fertilization zebrafish Assay for Brain Malformation (AID 2283641). On the procedure: Tanguay_ZF_120hpf_legacy is a whole embryo, multiplexed endpoint assay using zebrafish larvae exposed for 120 hours post fertilization on a 96-well plate.Tanguay_ZF_120hpf_BRAI_legacy is one of one assay component(s) measured or calculated from the Tanguay_ZF_120hpf_legacy assay. It is designed to make measurements of zebrafish development as detected with brightfield microscopy of developing zebrafish embryos.Data from the assay component Tanguay_ZF_120hpf_BRAI_legacy was analyzed into 1 assay endpoints. This assay endpoint, Tanguay_ZF_120hpf_BRAI_legacy, was analyzed in the positive analysis fitting direction relative to DMSO as the negative control and baseline of activity. Using a type of morphology reporter, gain-of-signal activity can be used to understand changes in developmentals as they relate to the whole embryo. To generalize the intended target to other relatable targets, this assay endpoint is annotated to the zebrafish development intended target family, where the subfamily is brain morphogenesis.
Zebrafish husbandry: Tropical 5D wild-type adult zebrafish were housed in at an approximate density of 1000 per 100 gallon tank at the Sinnhuber Aquatic Research Laboratory, Oregon State University, Corvallis, OR. Each tank was kept at standard laboratory conditions of 28C on a 14-h light/10-h dark photoperiod in fish water consisting of reverse osmosis water supplemented with a commercially available salt (Instant Ocean). Spawning funnels were placed into the tanks the night prior, and embryos were collected and staged. […] Ten microliters of each row of dilution plate 2 was added to 2 exposure plates. The final DMSO concentration used was 0.64% (vol/vol). Thirty-two embryos were also exposed to 5uM trimethyltin chloride (positive control). Plates were sealed to prevent evaporation and foil covered to reduce light exposure and kept in a 28C incubator. Embryos were statically exposed until 120 hpf. At 24 hpf, embryos were assessed for photomotor response using a custom photomotor response analysis tool (PRAT) and for developmental toxicity endpoints (MO24: mortality at 24 hpf, DP: developmental progression, SM: spontaneous movement, and NC: notochord distortion). At 120 hpf, locomotor activity was measured using Viewpoint Zebralab and assessed for 18 endpoints. Zebrafish acquisition and analysis program (ZAAP), a custom program designed to inventory, acquire, and manage zebrafish data, was used to collect developmental endpoints as either present or absent (i.e., binary responses were recorded). If mortality occurred for an embryo (at either 24 or 120 hpf), the non-mortality endpoints were not measured.
Consider `CC(=O)OC/C=C(\C)CCC=C(C)C`, for which the call was inactive.
`COc1cc(S(=O)(=O)O)c(C)cc1N=Nc1c(O)ccc2cc(S(=O)(=O)O)ccc12`: the outcome was inactive.
On the same count and under the same terms, in the case of `CCOc1ccc2c(c1)C(C)=CC(C)(C)N2` it was “inactive”.
The same measure, in the same setting: as for `O=c1c(O)c(-c2ccc(O)c(O)c2)oc2cc(O)cc(O)c12`, the entry is “inactive”.
With `CCCCc1ccc2c(n1)[C@@H](c1ccc(OC)cc1C[C@H](C)C(=O)O)[C@H](C(=O)O)[C@H]2c1ccc2c(c1)OCO2`, the call was inactive.
On the same count and under the same terms, as for `CCCCCCCCCCCCCCCCCC(=O)O`, the entry is “inactive”.
Same read-out and setting: as for `CCOC(=O)CCC(=O)OCC`, the entry is “inactive”; as for `COCCOC[C@H](CC1(C(=O)NC2CCC(C(=O)O)CC2)CCCC1)C(=O)Oc1ccc2c(c1)CCC2` (stereo not given in full), “inactive”; as for `CCOC(=O)C(C)(C)Oc1ccc(Cl)cc1`, “inactive”.
Take `C=CCc1ccc(O)c(OC)c1`: the call was inactive.
On the same count and under the same terms, in the case of `CCCCCC(=O)O` it was “inactive”; in that of `Nc1ccc2c(c1)C(=O)c1ccccc1C2=O`, “inactive”; in that of `NS(=O)(=O)c1cc2c(cc1Cl)NCNS2(=O)=O`, “inactive”.
Still for that read-out and setting: in the case of `CC(=O)Oc1ccccc1C(=O)O` it was “inactive”.
Same read-out and setting: as for `O=c1[nH]cc(F)c(=O)[nH]1`, the entry is “inactive”.
As to `CCCc1cc(=O)[nH]c(=S)[nH]1`, the call was inactive.
`O=C(N[C@@H](Cc1ccccc1)[C@@H](O)C(=O)N1C[C@@H](O)[C@@H](O)C1)c1cc2cc(Cl)ccc2[nH]1`: the compound was called inactive.
In general, AC50 refers to the concentration giving half of the maximal activity seen. Regarding `Cc1cc(NC(=O)C(=O)O)cc(C)c1Oc1ccc(O)c2c1CCC2`, the AC50 is 546 nM (active).
Consider `CCc1c(C(=O)NN2CCCCC2)nn(-c2ccc(Cl)cc2Cl)c1-c1ccc(Br)cc1`, for which the compound was classed as inactive.
On the same count and under the same terms, in the case of `Oc1ccc2c(c1)OC[C@@H](N1CCC(O)(c3ccc(F)cc3)CC1)[C@H]2O` it was “inactive”; in that of `CC(=O)OCCOCCOCCOC(C)=O`, “inactive”.
As for `Cc1cc(=O)[nH]c(=S)[nH]1`, the outcome was inactive.
Turning to `C1CCC(SSC2CCCCC2)CC1`, the compound was classed as inactive.
Still for that read-out and setting: as for `O=C(O)CCCCC(=O)O`, the entry is “inactive”; as for `Nc1nc(N)c2nc(CNc3ccc(C(=O)N[C@@H](CCC(=O)O)C(=O)O)cc3)cnc2n1`, “inactive”; as for `CCCCCCCC=O`, “inactive”.
Same read-out and setting: in the case of `COCCOCCOC` it was “inactive”; in that of `CN1CCN(Cc2cc(-c3ccc4[nH]c(=O)oc4c3)co2)[C@@H](c2ccc(F)cc2)C1`, “inactive”; in that of `COc1cc(-c2nc(NC(=O)c3cc4cc(C)cc(C)c4n3CC(=O)O)sc2CCC2CCCCC2)c(OC)cc1Cl`, “inactive”.
The same measure, in the same setting: as for `CC(C)(C)c1cc(O)c(C(C)(C)C)cc1O`, the entry is “inactive”; as for `Cc1cccc(Nc2cc(Cl)nc(SCC(=O)O)n2)c1C`, “inactive”; as for `CN[C@H]1CC[C@@H](c2ccc(Cl)c(Cl)c2)c2ccc(S(N)(=O)=O)cc21`, “inactive”.
For the compound `c1cc(-c2ccncc2)ccn1`, the compound was called inactive.
As for `NCCO`, the call was inactive.
Still for that read-out and setting: in the case of `CCCCCCCCCCO` it was “inactive”; in that of `Cc1ccc(C)c(C)c1`, “inactive”; in that of `CC1(C)CC(N=C=O)CC(C)(CN=C=O)C1` (stereo not given), “inactive”.
Same read-out and setting: in the case of `Cc1nc(-c2ccc3c(c2)CCN(CCC2CCC(NC(=O)/C=C/c4ccc(F)cc4)CC2)CC3)no1` (stereo not given) it was “inactive”.
As for `CCNc1cccc(C)c1`, the result was inactive.
The same measure, in the same setting: as for `COc1ccc(S(=O)(=O)N2C(=O)[C@@](c3ccccc3OC)(N3C[C@H](O)C[C@H]3C(=O)N(C)C)c3cc(Cl)ccc32)c(OC)c1`, the entry is “inactive”.
